CD40 NFkB inh = inhibitors of CD40-induced NF-kB signaling, primary screen, BL2 cells, luciferase reporter, single point | CD40L-induced, 4 h | inhibition, % at 10 µM | 83,000 compounds, 0.94% hits;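 active means mean inhibition of at least 50% with a set share of replicates also reaching that level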;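 further: 0% = neutral control wells and 100% = IKK inhibitor VII at 50 µM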
* marks the source's active call; other numbers are inactive results; ! = not active in a repeat; [ ] = another dose, or the depositor's remark. This excerpt belongs to a sample that is enriched for hits.

SMILES	CD40 NFkB inh
Cn1c(CCN2CCCCC2)nc2cc(NC(=O)Nc3ccccc3)ccc21	-23
C=C(C)CN(CC)C(=O)CSc1ccc(S(=O)(=O)N2CCN(C)CC2)cn1	5
COc1ccc(Sc2nnc(-c3ccccc3)cc2C#N)cc1	1
O=C(C1CCOCC1)N1C[C@@H]2N[C@H](C1)C2c1ccc(/C=C/c2ccccc2)cc1 (some centres undefined)	40[25 µM]
CNC(=O)c1ccc(NC(=O)c2ccccc2OCc2c(C)noc2C)cc1	-11
COc1ccc(-c2cc(-c3ccccc3)c(-c3ccccc3)nn2)cc1	-16
CC1CCCCN1C(=O)Cn1c(=O)oc2cc(S(=O)(=O)N3CCCC3)ccc21 (centres undefined)	2
O=C(NCC1CCCO1)c1ccccc1S(=O)(=O)c1ccc([N+](=O)[O-])cc1 (centres undefined)	6
O=c1[nH]c(CSc2ccccn2)nc2ccccc12	-21
CCOC(=O)c1nn(-c2ccc(F)cc2)c(=O)cc1OCC(=O)Nc1cccc(C)c1	12
CC(C)(C)C(=O)NC1=NCCS1	-1
N#C[C@@H]1[C@H](c2ccc(C#CC3CCCC3)cc2)[C@H](CO)N1C(=O)c1cccc(F)c1	-16
N#C[C@H]1[C@H](c2ccc(C#Cc3ccccc3F)cc2)[C@@H](CO)N1C(=O)C1CCC1	62*
O=C(CCCn1cncn1)N1CCCC(Nc2ccc(F)cc2)C1 (centres undefined)	5
O=S(=O)(c1cccc2cnccc12)N1CCCNCC1	-6[25 µM]
CC(OC(=O)c1cc(Br)ccc1O)C(=O)Nc1ccc(S(=O)(=O)N2CCCC2)cc1 (centres undefined)	65*
COc1ccc(C(=O)COC(=O)COc2cccc3c2OC(C)(C)C3)c(OC)c1	25
N#CC1(NC(=O)COC(=O)c2cc([N+](=O)[O-])ccc2N2CCOCC2)CCCCC1	-2
COc1ccc2[nH]cc(C3N4CC5(C)CN3CC(C)(C4)C5=O)c2c1 (centres undefined)	8
Cc1cc(-c2nc3ccccc3s2)ccc1N	56*
Cc1cc(-c2nc3ccccc3o2)c2ccccc2n1	-29
O=C(NC(c1cccnc1)C(F)(F)F)c1cc(COc2ccc3c(c2)CCCC3)on1 (centres undefined)	-53
CC(=O)N1CCN(C(=O)c2ccc(NS(=O)(=O)c3ccc(Cl)c(Cl)c3)cc2)CC1	13
OCCN1CCN(CCCN2c3ccccc3Sc3ccc(C(F)(F)F)cc32)CC1	51*
CC1Cc2ccccc2N1C(=O)COC(=O)CSc1ccc(F)cc1 (centres undefined)	6
SMILES	CD40 NFkB inh
COCC(C)n1c(C)cc(C(=O)COC(=O)c2cccn2C)c1C (centres undefined)	52*
COc1ccccc1N(C(C)=O)C1=C(Cl)C(=O)c2ccccc2C1=O	101*
Cc1c(C(=O)N2CCCC(C(F)(F)F)C2)oc2ccccc12 (centres undefined)	-22
COc1ccc(C(=O)[C@H]2[C@H]3C(=O)N(c4ccccc4)C(=O)[C@H]3C3C=CC=NN32)cc1 (some centres undefined)	-45
O=C(CN1C(=O)NC2(CCCCCC2)C1=O)c1ccc2c(c1)OCCO2	-5
N#Cc1ccc(-c2ccc(C3[C@@H]4CN(C(=O)C5CCC5)C[C@H]3N4)cc2)cc1 (some centres undefined)	44
O=C(NCCCNC(=O)c1cccs1)c1cccs1	10
N#C[C@@H]1[C@@H](c2ccc(C#Cc3ccccc3F)cc2)[C@@H](CO)N1C(=O)C1CCCC1	-21
O=C(Nc1cccc2ncccc12)c1cc2ccccc2o1	-10
CC(C)(C)C1c2[nH]c3ccccc3c2CCN1CCCn1cccn1 (centres undefined)	3
Fc1ccc(-c2nnc(NC3=NCCCCC3)o2)cc1	74*
O=C(Nc1ccccc1F)N1CC(=O)N2[C@H](C1)[C@H](c1ccc(-c3cccnc3)cc1)[C@@H]2CO	-10[25 µM]
O=S(=O)(Nc1ccc(-c2nc3ccccc3o2)cc1)c1ccccc1	-35
C[C@@H]1CCCCO[C@H](CN(C)Cc2ccc(C(F)(F)F)cc2)[C@@H](C)CN([C@@H](C)CO)C(=O)c2cc(NC(=O)Nc3cccc4ccccc34)ccc2O1	51*[25 µM]
CC(NCC(O)COCCC12CC3CC(CC(C3)C1)C2)c1ccccc1 (centres undefined)	86*
Cc1nc(Nc2nc3ccccc3o2)nc(C)c1C	6
O=C(COc1cccnc1[N+](=O)[O-])Nc1ncc(Cl)cc1Cl	-15
COc1ccc(CN=C2NN=C(c3cccc(OC)c3)CS2)cc1	-48
O=c1[nH]c(=O)n(C2CCCO2)cc1F (centres undefined)	2
C/C=C/c1ccc(C2[C@H]3CNC[C@@H]2N3C(=O)Nc2ccccc2Cl)cc1 (some centres undefined)	-3[25 µM]
COc1ccc(C(=O)OCC(=O)Nc2ccc(OC)c(S(=O)(=O)N3CCCCC3)c2)cc1[N+](=O)[O-]	5
COc1ccccc1C#Cc1ccc2c(c1)[C@@H]1NCC[C@@H]1[C@H](CO)N2	-11[25 µM]
Cc1cnc(C(=O)OC(C)C(=O)Nc2ccc(Cl)cn2)cn1 (centres undefined)	7
CCOC(=O)c1[nH]c2ccccc2c1NC(=O)COC	17
O=C(Nc1ccc(C(F)(F)F)cc1)N1C[C@@H]2N[C@H](C1)C2c1ccc(/C=C/c2ccccc2)cc1 (some centres undefined)	45
SMILES	CD40 NFkB inh
CCN(CC)c1c([N+](=O)[O-])ncn1C	4
Cc1ccnc(NS(=O)(=O)c2ccc(NC(=O)COc3ccccc3)cc2)n1	-4
N#C[C@@H]1[C@@H](c2ccc(C#CC3CCCC3)cc2)[C@@H](CO)N1S(=O)(=O)c1ccccc1	-3
COc1ccc(C(=O)Nc2ccc(N3CCOCC3)cc2)cc1S(=O)(=O)N1CCOCC1	17*
COc1cccc(-c2ccc3c(c2)O[C@@H](CN(C)C(=O)C2CCCCC2)[C@@H](C)CN([C@H](C)CO)S3(=O)=O)c1	36[25 µM]
O=C(Nc1ccc(F)cc1)N1C[C@@H]2N[C@H](C1)C2c1ccc(/C=C/c2ccccc2)cc1 (some centres undefined)	25[25 µM]
CCCc1nc2oc3c(NCCCN(C)C)ncnc3c2c2c1CCCC2	19
COc1ccc(C=NNc2ccc([N+](=O)[O-])cc2S(=O)(=O)Nc2ccccc2C(=O)O)cc1OC	15
C(=NN1CCCCCC1)c1ccc2ccccc2n1	77*
Cc1cccc(-c2ccc(C3[C@@H]4CN(C(=O)Nc5ccccc5)C[C@H]3N4)cc2)c1 (some centres undefined)	0
CC(=O)N1CCC(N(CCN2CCOCC2)C(=O)Nc2ccc(Cl)c(Cl)c2)CC1	-1
Nn1c(-c2ccccn2)nnc1-c1ccccn1	-36
COc1ccc(C(=O)NC2c3ccccc3-c3ccccc32)cc1	14
N#C[C@@H]1[C@H](c2ccc(C3=CCCC3)cc2)[C@H](CO)N1S(=O)(=O)c1ccccc1	7
Cc1ccc2oc(-c3cccc(NC(=O)C4CCCO4)c3)nc2c1 (centres undefined)	-27
O=C(CSc1nc2ccccc2[nH]1)Nc1ccc2[nH]c(=O)[nH]c2c1	8
COc1ccc(NS(=O)(=O)c2cccc(C(=O)N(C)Cc3ccc(SC)cc3)c2)cc1	-8
C[C@@H]1CN([C@@H](C)CO)C(=O)c2c(c3ccccc3n2C)-c2ccccc2CO[C@@H]1CN(C)C(=O)Nc1cccc(C(F)(F)F)c1	24[25 µM]
Cc1cc(Cl)cc2c1NC(=O)[C@]21[C@@H]2C(=O)N(Cc3ccccc3)C(=O)[C@@H]2[C@@H]2CCCN21	10
O=C(COC(=O)c1ccccc1[N+](=O)[O-])c1ccc2c(c1)OCO2	88*
COc1ccc(S(=O)(=O)N(C)C[C@@H]2Oc3ccc(NC(=O)Nc4ccc(C(F)(F)F)cc4)cc3C(=O)N([C@@H](C)CO)C[C@@H]2C)cc1	77*[25 µM]
CCN(CC)C(=O)Oc1c(Cl)cc(Cl)c2cccnc12	11
Oc1[nH]c2ccccc2c1N=Nc1ccccc1	-73
O=C(NC1=NCCS1)c1ccc(OCC2CCCO2)cc1 (centres undefined)	6
CC(/C=C/c1ccc2c(c1)OCO2)=N\NC(=O)c1ccccc1	-27
N#C[C@H]1[C@H](c2ccc(C#Cc3cccc(F)c3)cc2)[C@@H](CO)N1C(=O)C1CCCC1	42
COc1cccc(S(=O)(=O)N2C[C@@H]3N[C@H](C2)C3c2ccc(/C=C/c3ccccc3)cc2)c1 (some centres undefined)	46*!
